According to ChEMBL document CHEMBL1157539, “Thousands of chemical starting points for antimalarial lead identification” (Nature, 2010):

Tests used:
Assay type in all cases: functional
Plasmodium falciparum [1] = test: GSK_TCMDC: Inhibition of Plasmodium falciparum 3D7 in whole red blood cells, using parasite LDH activity as an index of growth. Test compounds present at 2uM
Plasmodium falciparum [2] = test: GSK_TCMDC: Inhibition of Plasmodium falciparum Dd2 in whole red blood cells, using parasite LDH activity as an index of growth. Test compounds present at 2uM
HepG2 = test: GSK_TCMDC: Percent inhibition of human HepG2 cell line. Test compounds present at 10uM.

O=C(Nc1cccc(-c2nn3ccccc3c2-c2ccnc(Nc3ccc(NCCCN4CCOCC4)c(F)c3)n2)c1)c1c(F)cccc1F
Inhibition (Plasmodium falciparum [1]): 100% | Inhibition (Plasmodium falciparum [2]): 97% | Inhibition (HepG2): 86%

O=C(Nc1cncc(NC(=O)c2ccc(Cl)c(Cl)c2)c1)c1ccc(Cl)c(Cl)c1
Inhibition (Plasmodium falciparum [1]): 100% | Inhibition (Plasmodium falciparum [2]): 70% | Inhibition (HepG2): 12%

COc1cc2nc(SCCCC#N)n(C3CCCCCC3)c(=N)c2cc1OC
Inhibition (Plasmodium falciparum [1]): 89% | Inhibition (Plasmodium falciparum [2]): 9% | Inhibition (HepG2): 0%

Cc1nnsc1C(=O)Nc1cccc(-c2cccc(-c3nc4ccccc4[nH]3)c2)c1
Inhibition (Plasmodium falciparum [1]): 100% | Inhibition (Plasmodium falciparum [2]): 34% | Inhibition (HepG2): 14%

O=C(C=Cc1ccc(Cl)c(Cl)c1)NCCCCCN1CCC(c2n[nH]c3ccccc23)CC1
Inhibition (Plasmodium falciparum [1]): 99% | Inhibition (Plasmodium falciparum [2]): 29% | Inhibition (HepG2): 32%

CCNC(C)(C)CN(Cc1ccc(-c2ccc(C(F)(F)F)cc2)cc1)C(=O)Cn1c(SCc2ccc(F)cc2)nc(=O)c2c1CCC2.O=C(O)C(O)C(O)C(=O)O
Inhibition (Plasmodium falciparum [1]): 95% | Inhibition (Plasmodium falciparum [2]): 94% | Inhibition (HepG2): 99%

O=C(NC1CCCCC1)N(Cc1ccc(-c2ccc(CNC3CCCC3)cc2)cc1)C1CCN(Cc2ccccc2)CC1.O=C(O)C(F)(F)F
Inhibition (Plasmodium falciparum [1]): 99% | Inhibition (Plasmodium falciparum [2]): 86% | Inhibition (HepG2): 31%

N#Cc1ccc(N2CCN(Cc3ccc(-c4ccc(-c5nc6cc(C(F)(F)F)ccc6[nH]5)s4)cc3)CC2)nc1.O=C(O)C(F)(F)F
Inhibition (Plasmodium falciparum [1]): 100% | Inhibition (Plasmodium falciparum [2]): 73% | Inhibition (HepG2): 13%

Cc1cccc2nc(-c3ccc(-c4ccc(CNCC5CCCO5)cc4)s3)[nH]c12.O=C(O)C(F)(F)F (configuration not stated)
Inhibition (Plasmodium falciparum [1]): 100% | Inhibition (Plasmodium falciparum [2]): 96% | Inhibition (HepG2): 11%
